Activity calls are given as the source filed them. Rule for the calls: active = hit-call score of the fitted dose curve at least 0.9, where 1 is the maximum; inactive = score below 0.9.
read-out: Monocyte Chemoattractant Protein-1 (MCP1), CCL2 (gene 6347); test: BSK_LPS_MCP1: BioMAP Diversity Plus: LPS Assay for Monocyte Chemoattractant Protein-1 (MCP1) Biomarker Activity (AID 2283081); conditions: primary human HUVEC with PBMC; actives raise or lower the signal;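 for AC50: co-culture stimulated with LPS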
Description: BSK_LPS is a cell-based, multiplexed-readout assay that uses umbilical vein endothelium and peripheral blood mononuclear cells, a human vascular primary cell co-culture, with measurements taken at 24 hours after chemical dosing in a 96-well plate.BSK_LPS_MCP1 is an assay component measured in the BSK_LPS assay. It measures MCP-1 antibody related to regulation of gene expression using ELISA technology.Data from the assay component BSK_LPS_MCP1 was analyzed into 1 assay endpoint. This assay endpoint, BSK_LPS_MCP1, was analyzed with bidirectional fitting relative to DMSO as the negative control and baseline of activity. Using a type of binding reporter, gain or loss-of-signal activity can be used to understand changes in the signaling as they relate to the gene CCL2. Furthermore, this assay endpoint can be referred to as a primary readout, because this assay has produced multiple assay endpoints where this one serves a signaling function. To generalize the intended target to other relatable targets, this assay endpoint is annotated to the cytokine intended target family, where the subfamily is chemotactic factor.
The levels of cell surface (or secreted, indicated by the prefix "s") biomarker endpoints were measured by ELISA. Overt cytotoxicity to cells in confluent adherent cultures (all systems other than the BT system) was assessed by measuring total protein levels using sulforhodamine B (SRB) staining in parallel cultures at the time of biomarker measurements, indicated as SRB endpoints. For proliferation assays for adherent cell types, individual cell types are cultured at sub-confluence and relative cell numbers quantified by SRB staining at time points optimized for each system (48 h: 3C and CASM3C systems; 72 h: BT and HDF3CGF systems; 96 h: SAg system). SRB was performed by staining cells with 0.1% SRB after fixation with 10% TCA and reading wells at 560 nm.Viability and proliferation of PBMC (T cells) was quantified by Alamar Blue reduction for the SAg and BT systems. For PBMC viability (referred to as PBMC Cytotoxicity within the assay endpoint names), cells were plated (75,000/well in a 96-well plate) and then chemical samples added for 1 h before addition of activators, SEB and TSST-1 (20 ng/mL final concentration each). Cells were incubated for 90 h. Then, Alamar Blue (20 uL/well) (Invitrogen, Cat DAL1100) was added for 6 h, and the plates were read with a fluorescence microplate reader at 546/580 nm (excitation/emission). For PBMC proliferation, cells were plated and activated as above but incubated for only 16 h prior to addition of Alamar Blue. Plates were read after 6 h.

Row | Structure (SMILES) | outcome | AC50
1 | CC(C)(N=C=O)c1cccc(C(C)(C)N=C=O)c1 | inactive | –
2 | CCCCCCCCCCCCCCCC(=O)OC/C=C(C)/C=C/C=C(C)/C=C/C1=C(C)CCCC1(C)C | inactive | –
3 | c1ccc(Oc2ccccc2)cc1 | inactive | –
4 | COc1ccc(CCN2CCC(Nc3nc4ccccc4n3Cc3ccc(F)cc3)CC2)cc1 | inactive | –
5 | Cc1cc(CCC(=O)OCCOCCOCCOC(=O)CCc2cc(C)c(O)c(C(C)(C)C)c2)cc(C(C)(C)C)c1O | inactive | –
6 | CN(C)C(=S)SC(=S)N(C)C | inactive | –
7 | CCCCN(CCCC)C(=O)N(CCCC)CCCC | – | 20 µM (active)
8 | CS(=O)(=O)OCCCCOS(C)(=O)=O | inactive | –
9 | Clc1cc(Cl)c(-c2c(Cl)c(Cl)cc(Cl)c2Cl)cc1Cl | inactive | –
10 | C=CC(C)(O)CCC=C(C)C (stereo not given) | inactive | –
11 | c1ccc(CCc2ccccc2)cc1 | inactive | –
12 | CCCCCC(C=O)=Cc1ccccc1 | – | 32.9 µM (active)
13 | O=C(Nc1ccc2c(O)c(N=Nc3ccc(N=Nc4ccc(S(=O)(=O)O)cc4)cc3)c(S(=O)(=O)O)cc2c1)c1ccccc1 | inactive | –
14 | CSCCC=O | inactive | –
15 | CC(=O)Nc1ccc(C(=O)CCl)cc1 | – | 5.89 µM (active)
16 | O=CN1CCOCC1 | inactive | –
17 | IC(I)I | inactive | –
18 | CC(C)(C)CC(C)(C)c1ccc(OCCOCC[N+](C)(C)Cc2ccccc2)cc1 | – | 7.38 µM (active)
19 | CC(=O)C1(C)CC2=C(CCCC2(C)C)CC1C (stereo not given) | – | 10.9 µM (active)
20 | CCCCCCC(CO)CCCC (stereo not given) | inactive | –

Row | Structure (SMILES) | outcome | AC50
21 | C=C(C)[C@H]1CC=C(C)C(=O)C1 | inactive | –
22 | O=C1c2ccccc2C(=O)c2c(O)ccc(O)c21 | inactive | –
23 | CC1(C)C2=CCCC(C)(C)[C@]23CC[C@H]1C3 | inactive | –
24 | COc1ccc(OC)c(N=Nc2c(O)ccc3ccccc23)c1 | – | 8.02 µM (active)
25 | CN(c1nccc(=O)[nH]1)C1CCN(c2nc3ccccc3n2Cc2ccc(F)cc2)CC1 | inactive | –
26 | CS(=O)(=O)c1ccc(C2=C(c3ccccc3)C(=O)OC2)cc1 | inactive | –
27 | CC=Cc1ccc(OCC)c(O)c1 | inactive | –
28 | CN(C)C(=O)Nc1ccc(Oc2ccc(Cl)cc2)cc1 | inactive | –
29 | CCN(CC)C(=O)N(CC)CC | inactive | –
30 | CCOC(=O)C(C#N)=C(c1ccccc1)c1ccccc1 | inactive | –
31 | C1=CC2C3C=CC(C3)C2C1 (stereo not given) | inactive | –
32 | C=C(C)C(=O)OCCOCCOCCOCCOC(=O)C(=C)C | inactive | –
33 | C=C(C)C(=O)OCCOCCOCCOC(=O)C(=C)C | inactive | –
34 | CC(=O)c1c(C)c([N+](=O)[O-])c(C(C)(C)C)c([N+](=O)[O-])c1C | inactive | –
35 | c1ccc2cc(Nc3ccc(Nc4ccc5ccccc5c4)cc3)ccc2c1 | inactive | –
36 | CC1(C)CCC[C@]2(C)[C@H]3CCO[C@]3(C)CC[C@@H]12 | inactive | –
37 | C[C@@H]1CCN(C(=O)[C@H](CCCN=C(N)N)NS(=O)(=O)c2cccc3c2NC[C@H](C)C3)[C@@H](C(=O)O)C1 | inactive | –
38 | CCCCOC(=O)CCCCCCCC(=O)OCCCC | inactive | –
39 | C=C(C)C(=O)OCC(CC)(COC(=O)C(=C)C)COC(=O)C(=C)C | inactive | –
40 | O=C1OC[C@H](Cc2cccc(O)c2)[C@H]1Cc1cccc(O)c1 | inactive | –

— PubChem BioAssay (EPA / NIEHS)
